Assay results published in the supplement of paper PMC4466140.

B1: unnamed (peptide)
chain: NLPKRKPPKLQGPFS

target: ScBbc1; assay: SPOT peptide array binding signal intensity (averaged, normalized) (arbitrary units (background-subtracted, floor 0; scale differs between SH3 domains)); higher = stronger binding of the SH3 domain to the peptide
Method in brief: (§1)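 GST-fused SH3 domains, from four yeast species, were produced in E. coli BL21(DE3) and captured on glutathione Sepharose. Membranes of cellulose carrying synthetic 15-mer peptides, in which cysteines had been replaced by serines, were exposed to each domain at 10 μg/ml overnight at 4°C in TBS-based blocking buffer. After anti-GST antibody, an HRP anti-mouse secondary and luminol, spots were imaged and quantified using Genespotter. Binding signal is normalized and background-subtracted spot intensity, averaged over replicates, in arbitrary units that differ between domains.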

Binder | SPOT peptide array binding signal intensity
B1 | 6.25

target: ScBem1-D1; assay: as above
Method in brief: as §1

Binder | SPOT peptide array binding signal intensity
B1 | 16

target: ScBzz1-D1; assay: as above
Method in brief: as §1

Binder | SPOT peptide array binding signal intensity
B1 | 39.5

target: ScBzz1-D2; assay: as above
Method in brief: as §1

Binder | SPOT peptide array binding signal intensity
B1 | 4

target: ScCyk3; assay: as above
Method in brief: as §1

Binder | SPOT peptide array binding signal intensity
B1 | 113

target: ScFus1; assay: as above
Method in brief: as §1

Binder | SPOT peptide array binding signal intensity
B1 | 162

target: ScHof1; assay: as above
Method in brief: as §1

Binder | SPOT peptide array binding signal intensity
B1 | 1.25

target: ScHse1; assay: as above
Method in brief: as §1

Binder | SPOT peptide array binding signal intensity
B1 | 1280

target: ScLsb1; assay: as above
Method in brief: as §1

Binder | SPOT peptide array binding signal intensity
B1 | 0.5

target: ScLsb2; assay: as above
Method in brief: as §1

Binder | SPOT peptide array binding signal intensity
B1 | 3.5

target: ScLsb3; assay: as above
Method in brief: as §1

Binder | SPOT peptide array binding signal intensity
B1 | 328

target: ScLsb4; assay: as above
Method in brief: as §1

Binder | SPOT peptide array binding signal intensity
B1 | 21.5

target: ScMyo3; assay: as above
Method in brief: as §1

Binder | SPOT peptide array binding signal intensity
B1 | 63.2

target: ScMyo5; assay: as above
Method in brief: as §1

Binder | SPOT peptide array binding signal intensity
B1 | 29.5

target: ScNbp2; assay: as above
Method in brief: as §1

Binder | SPOT peptide array binding signal intensity
B1 | 475

target: ScPex13; assay: as above
Method in brief: as §1

Binder | SPOT peptide array binding signal intensity
B1 | 2

target: ScRvs167; assay: as above
Method in brief: as §1

Binder | SPOT peptide array binding signal intensity
B1 | 23

target: ScSho1; assay: as above
Method in brief: as §1

Binder | SPOT peptide array binding signal intensity
B1 | 408

target: ScSla1-D1-D2; assay: as above
Method in brief: as §1

Binder | SPOT peptide array binding signal intensity
B1 | 164

target: ScSla1-D3; assay: as above
Method in brief: as §1

Binder | SPOT peptide array binding signal intensity
B1 | 12.5

target: SpAbp1-D1; assay: as above
Method in brief: as §1

Binder | SPOT peptide array binding signal intensity
B1 | 498

target: SpBbc1; assay: as above
Method in brief: as §1

Binder | SPOT peptide array binding signal intensity
B1 | 1.5

target: SpBzz1-D1; assay: as above
Method in brief: as §1

Binder | SPOT peptide array binding signal intensity
B1 | 382

target: SpBzz1-D2; assay: as above
Method in brief: as §1

Binder | SPOT peptide array binding signal intensity
B1 | 0.5

target: SpCyk3; assay: as above
Method in brief: as §1

Binder | SPOT peptide array binding signal intensity
B1 | 1

target: SpHof1; assay: as above
Method in brief: as §1

Binder | SPOT peptide array binding signal intensity
B1 | 117

target: SpHof1-2; assay: as above
Method in brief: as §1

Binder | SPOT peptide array binding signal intensity
B1 | 3.25

target: SpHof1-3; assay: as above
Method in brief: as §1

Binder | SPOT peptide array binding signal intensity
B1 | 475

target: SpHse1; assay: as above
Method in brief: as §1

Binder | SPOT peptide array binding signal intensity
B1 | 722

target: SpLsb1; assay: as above
Method in brief: as §1

Binder | SPOT peptide array binding signal intensity
B1 | 5

target: SpLsb4; assay: as above
Method in brief: as §1

Binder | SPOT peptide array binding signal intensity
B1 | 756

target: SpMyo1; assay: as above
Method in brief: as §1

Binder | SPOT peptide array binding signal intensity
B1 | 254

target: SpNbp2; assay: as above
Method in brief: as §1

Binder | SPOT peptide array binding signal intensity
B1 | 82.5

target: SpPex13; assay: as above
Method in brief: as §1

Binder | SPOT peptide array binding signal intensity
B1 | 5

target: SpRvs167; assay: as above
Method in brief: as §1

Binder | SPOT peptide array binding signal intensity
B1 | 7.17

target: SpSla1-D1-D2; assay: as above
Method in brief: as §1

Binder | SPOT peptide array binding signal intensity
B1 | ≤ 0

target: SpSla1-D3; assay: as above
Method in brief: as §1

Binder | SPOT peptide array binding signal intensity
B1 | 1
